aSyn rescue: qHTS of alpha-syn Inhibitors; Yeast expressing alpha-synuclein, growth rescue, BacTiter-Glo, 24 h; Potency, µM (doses to about 46.1 µM), inactives show top-dose growth rescue (activation), actives largely listed as activators; actives 0.14% (n = 370,000); AID 652106, 2013; further: % of control where 0% means no effect; nearly all actives have a fitted effect of over 65% in size
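Readout is rescue of growth in alpha-synuclein-expressing yeast, so inhibitors of toxicity appear as activators. Growth after 24 hr at 30 deg C in galactose medium is quantified by luminescence.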
uPA generation: qHTS for Inhibitors of Cell Surface uPA Generation | actives 0.31% (n = 330,000) | AID 540303, 2011 | cell surface uPA generation assay, qHTS | Potency, µM (series often up to 38.3 µM), inactives show at the highest dose activity change, negative = inhibition, usual class: inhibitors; active means well fitted inhibition curve with a large enough effect; inconclusive means small, poorly fitted or top-dose-only effect; inactive means no such curve, though single readings can be large or run the other way; tested in mouse RAW 264.7 cells; further: on the % scale 0 is the no-effect control and ±100 the full control effect; nearly all actives have a fitted effect of over 55% in size
Abeta rescue: qHTS for compounds that reverse cellular toxicity of Amyloid beta (A-beta) peptide in yeast: Primary Screen. Potency, µM (series often up to 46.1 µM), usual class: activators. yeast expressing A-beta42, growth rescue, OD600, 48 h; response scale: 0% DMSO, 100% iron-clioquinol control. actives 0.063% (n = 410,000); further: nearly all actives have a fitted effect of over 55% in size
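Yeast growth medium received pinned compounds, then yeast cells expressing toxic A-beta were added; plates incubated at 30 C for 48 hr. Growth read as absorbance at 600 nm, normalized to DMSO and equimolar FeCl3 plus clioquinol controls.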
FUS yeast rescue: qHTS for Suppressors of FUS Proteinopathy: Primary screen using FUS-linked yeast assay | S. cerevisiae FUS-expressing, growth rescue, OD600, 24 h | Potency, µM (doses to about 76.6 µM), hits mostly activators | actives 0.24% (n = 390,000);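 further: plate controls were DMSO vehicle for no effect and reference control for full effect; nearly all actives have a fitted effect of over 55% in size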
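Cultures pregrown in 2.5% raffinose medium are shifted to minimal medium containing 2% galactose to express toxic FUS. Compounds are tested at several concentrations. After 24hr at 30C, growth is quantified at 600 nm absorbance.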
TDP43 rescue: qHTS of TDP-43 Inhibitors. TDP-43 expressing yeast growth rescue, BacTiter-Glo, 24 h. actives 1.8% (n = 410,000). Potency, µM (top dose mostly 46.1 µM), without a hit: at the highest dose growth rescue (activation), hits mostly activators; further: % of control where 0% means no effect; nearly all actives have a fitted effect of over 50% in size
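In this qHTS, compounds that restore growth of yeast expressing TDP-43 appear as activators. Cells (OD600=0.02, galactose medium, raffinose-pregrown) are incubated with compound 24 hr at 30 deg C and growth is quantified by BacTiter-Glo.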
Chronic BCR inh: qHTS Assay to Find Inhibitors of Chronic Active B-Cell Receptor Signaling. ABC-DLBCL IkBa-CBG/CBR reporter, luminescence ratio, 4 h. Potency, µM (highest dose often 46.1 µM), inactives show top-dose activity change, negative = inhibition, hits mostly inhibitors. actives 0.05% (n = 340,000). AID 493014, 2011; active means well fitted inhibition curve with a large enough effect in the signal ratio, with a control signal flat, not every such curve was filed as active; inconclusive means small, poorly fitted or top-dose-only effect, or effect the other way, or a change in a side signal; the % refers to the signal ratio;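 further: plate controls were basal doxycycline-induced cells for no effect and cells given 10 µM MG132 for full effect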
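Compounds up to 46 uM were incubated four hours with TMD8 cells whose green CBG68 luciferase is fused to IkappaBalpha; red CBR luminescence normalised the signal, and concentration-effect curves were fitted to fusion, red and ratio data.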
Starred values were filed as active, the others as inactive; i = inactive; ? = inconclusive; · = no result given; [ ] = dose if it differs, or a comment. Shown are actives, neighbours in structure and some others; about 2.3% of the full set was active somewhere. Unless noted, the call rests on the fitted dose curve; in most records, active means well fitted curve in the direction sought with a large enough effect; inconclusive means small, poorly fitted or top-dose-only effect, or another doubt; inactive means no such curve, though single readings can be large; an effect the other way counts as inactive or inconclusive. Potency means the concentration at half of the fitted maximal effect.

SMILES	aSyn rescue	uPA generation	Abeta rescue	FUS yeast rescue	TDP43 rescue	Chronic BCR inh
CCOc1ccc(C(=O)c2nc3c(n2O)CCCCC3)cc1	-5%	3%	i	i	4%	-11%
CC(C)CCN1C(=O)c2ccc(C(=O)OCC(=O)N(C)C3CCS(=O)(=O)C3)cc2C1=O (stereo unspecified)	0%	1%	i	i	3%	?
CCOc1ccc(N/C=C/C(=O)c2ccc(OC)c(OC)c2)cc1	?	-12%	i	i	16µM*	-1%
COc1ccc2cc(-c3ccccc3)ncc2c1	0%	?	i	i	24%	0%
O=C(c1ccc(CS(=O)(=O)c2c(Cl)cccc2Cl)o1)N1CCN(c2ccccc2)CC1	·	·	i	28µM*	29%	·
Cc1ccc(OCCCC(=O)Nc2nncs2)cc1	2%	3%	i	i	11%	-1%
COC(=O)C1=C(N)OC2=C(C(=O)CCC2)C1c1ccc2c(c1)OCO2 (stereo unspecified)	3%	2%	i	i	19%	-5%
CN(CCOc1ccc(F)cc1)Cc1ccccc1	6%	1%	i	i	9%	?
Cc1cccc2sc(NC(=O)CN(C)S(=O)(=O)c3cccs3)nc12	22%	4%	i	i	16µM*	?
COCCn1c(C)cc(C(=O)COC(=O)c2ccccc2Br)c1C	4%	2.5µM*	i	i	3%	-4%
CC(C)(C)NC(=O)CSc1nc2ccc(Nc3nc(N4CCOCC4)nc(N4CCOCC4)n3)cc2s1	?	?	i	i	11µM*	?
COc1cc(OC)cc(-c2cc3ccc(OC)cc3cn2)c1	-23%	3.5µM*	i	i	5%	?
COc1ccc(NC(=O)C(Cl)=C(Cl)Cl)cn1	6%	-12%	i	i	13µM*	?
CCN(CC)C(=O)c1[nH]cnc1C(=O)N[C@@H](Cc1ccccc1)C(=O)OCc1ccccc1	1%	0%	i	i	9%	3%
COc1cccc(-c2cnc3c(NC=O)cc(-c4ccccc4)cn23)c1	-3%	·	i	i	?	·
COC(=O)c1cccc(CN2C(=O)SC(Nc3ccc(C)cc3)C2=O)c1 (stereo unspecified)	13%	8%	?	i	22%	-26%
Nc1cc2nsnc2cc1Br	5%	-5%	i	·	13µM*	?
CCCc1cc(-c2nc(N)ncc2-c2csc(C)n2)c(O)cc1OC	1%	10%	i	i	13µM*	-7%
COCCNC(=O)[C@@H]1CSC2c3ccc(OC)c(OC)c3C(=O)N21 (stereo partly specified)	-4%	6%	i	i	2.8µM*	0%
COc1cc2c(c(OC)c1OC)-c1ccc(NC(=O)c3ccccc3)c(=O)cc1[C@@H](NC(C)=O)CC2	5%	7%	i	i	-5%	22µM*
CCCCOC(=O)c1ccc(NC(=O)COC(=O)CN2C(=O)NC3(CCCC3)C2=O)cc1	1%	0%	i	i	1%	·
O=C1CC(c2nnc(Cc3c(F)cccc3Cl)o2)CN1c1ccccc1 (stereo unspecified)	·	·	i	i	0%	·
CC(CC(=O)N1CCN(C(=O)c2ccccc2)CC1)c1ccccc1 (stereo unspecified)	-5%	-6%	i	i	5%	6%
O=C1CCN(CCc2ccccc2)CCN1CCO	-2%	5%	i	i	-4%	-6%
O=C(CN1CCC(N2CCCCC2)CC1)N1CCOCC1	·	·	·	·	·	2%
SMILES	aSyn rescue	uPA generation	Abeta rescue	FUS yeast rescue	TDP43 rescue	Chronic BCR inh
COc1ccc(-c2cc(C(=O)c3c(N)n(C)c(=O)n(C)c3=O)c3ccccc3n2)cc1	1%	1.4µM*	i	i	-14%	-9%
CCN1CCN(C(=O)c2ccc3c(c2)c(C)c(C)n3Cc2ccccc2)CC1	6%	-7%	i	i	12%	19%
CCOC(=O)c1ccc(NC2c3ccccc3C(=O)N2c2ccc(C)cn2)cc1 (stereo unspecified)	4µM*	7%	i	i	0%	11%
COc1cccc(Cn2cnc(-c3ccccc3OC)c2-c2ccco2)c1	23%	·	i	?	5%	·
Cc1cc2ccccn2c1C(=O)Nc1ccc(Cl)cc1	-4%	-3%	i	i	-9%[0.397 µM]	?
COc1ccc(CN2C[C@H]3CON(C)[C@H]3C[C@H]2c2ccc(-c3ccccc3)cc2)cc1	2%	·	i	i	0%	·
C=CC(=O)Nc1cccc(N(C)c2ccnc(Nc3ccc(N4CCN(C)CC4)cc3)n2)c1	7%	10µM*	?	i	19%	·
C=CCn1c(C)cc(C(=O)CSc2nnc(Cc3ccccc3)o2)c1C	2%	2%	?	i	2.5µM*	-1%
Cc1[nH]n(-c2ccccc2)c(=O)c1C1(C(F)(F)F)C(=O)N(c2ccccc2)C2=C1C(=O)CC(C)(C)C2 (stereo unspecified)	6%	·	i	32µM*	-3%	?
c1cc2c(cc1Nc1nc(-c3ccc4c(c3)OCO4)cs1)OCCO2	-7%	1%	i	i	3%	-17%
O=C(Nc1cccc2c1[nH]c1ccccc12)C(F)(F)F	0%	-11%	i	i	14µM*	?
COc1cccc(Nc2ncccc2C(=O)Nc2ccccc2)c1	-5%	0%	i	i	22µM*	?
COC(=O)[C@@]1(Cc2ccc(OC)cc2)[C@@H]2C(=CC(=O)[C@H]2CC(=O)C(=O)N2CCCC2)CN1C(=O)c1ccccc1	7%	8.9µM*	i	i	-1%	?
Clc1cccc(-c2ccc(/C=N/n3cnnc3)o2)c1Cl	1%	6%	i	i	3%	0%
CCc1ccc(S(=O)(=O)Nc2ccc(-c3ccc(N4CCCC4)nn3)cc2)cc1	·	·	i	i	9%	·
CCN(CC)c1ccc(/C=C2\C(=O)N(c3nnc(C)c(=O)[nH]3)N=C2C)cc1	-7%	-7%	i	i	-3%	7%
Nc1nonc1OCCOCCOCCOc1nonc1N	0%	·	i	i	-5%	5%
COc1ccc(CCNC(=O)c2oc3ccc(OC)cc3c2C)cc1	-6%	4%	i	i	4µM*	-5%

Screening results from PubChem BioAssay.
